{
  "source": "paper PMC7862700",
  "about": "“An all-to-all approach to the identification of sequence-specific readers for epigenetic DNA modifications on cytosine”",
  "assay_in_all_cases": "DAPPL (digital affinity profiling via proximity ligation, sequencing); 10 mM Tris-HCl pH 7.5, 50 mM NaCl, 1 mM DTT, 4% glycerol, room temperature, 30 min; GST-TFs on glutathione beads, 16-mer random dsDNA library, 0.1% formaldehyde crosslink after washing; high values mean tight binding",
  "key": {"FEV": {"target": "T1, FEV (Homo sapiens, UniProt Q99581 1-238)", "T1 sequence": "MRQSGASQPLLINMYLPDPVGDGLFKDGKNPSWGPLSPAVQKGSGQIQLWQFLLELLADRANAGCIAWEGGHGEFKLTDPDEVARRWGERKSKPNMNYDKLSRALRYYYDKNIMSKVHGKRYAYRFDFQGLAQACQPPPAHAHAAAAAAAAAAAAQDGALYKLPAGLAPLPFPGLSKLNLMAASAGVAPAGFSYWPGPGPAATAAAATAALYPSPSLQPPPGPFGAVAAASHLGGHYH", "details": "protein: recombinant; tags: N-terminal GST; dsDNA, one strand shown", "in_short": "(§1)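 Human transcription factors were made in yeast as GST fusions, captured on glutathione beads and barcoded with DNA. With a tag-only sample included, the pool was incubated with 200 nmole of a random double-stranded 16-mer DNA library in Tris/NaCl/DTT/glycerol buffer at room temperature for 30 min, then crosslinked with 0.1% formaldehyde after washing, ligated by proximity, amplified and sequenced. For binding signal, each hexamer's read frequency for a factor is divided by its frequency for the tag-only sample.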"}, "ETV5": {"target": "ETV5 (Homo sapiens, UniProt P41161 1-510)", "sequence (P41161 whole entry)": "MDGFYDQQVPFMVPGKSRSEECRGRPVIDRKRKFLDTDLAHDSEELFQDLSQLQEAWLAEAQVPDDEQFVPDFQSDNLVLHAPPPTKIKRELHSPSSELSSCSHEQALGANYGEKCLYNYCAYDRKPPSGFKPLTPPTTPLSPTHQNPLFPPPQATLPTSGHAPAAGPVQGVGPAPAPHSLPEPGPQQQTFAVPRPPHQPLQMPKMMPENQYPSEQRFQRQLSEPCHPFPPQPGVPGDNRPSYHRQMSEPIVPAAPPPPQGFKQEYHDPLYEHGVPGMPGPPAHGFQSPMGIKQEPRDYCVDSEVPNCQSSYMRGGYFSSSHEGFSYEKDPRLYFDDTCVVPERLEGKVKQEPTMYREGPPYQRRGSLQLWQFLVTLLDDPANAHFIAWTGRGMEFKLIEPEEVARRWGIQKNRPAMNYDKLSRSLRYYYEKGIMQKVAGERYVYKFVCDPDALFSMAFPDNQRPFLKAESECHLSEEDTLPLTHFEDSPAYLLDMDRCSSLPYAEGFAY", "details": "protein: recombinant; tags: N-terminal GST; dsDNA, one strand shown", "in_short": "as §1"}, "HSF1": {"target": "HSF1 (Homo sapiens, UniProt Q00613 1-529)", "sequence (Q00613 whole entry)": "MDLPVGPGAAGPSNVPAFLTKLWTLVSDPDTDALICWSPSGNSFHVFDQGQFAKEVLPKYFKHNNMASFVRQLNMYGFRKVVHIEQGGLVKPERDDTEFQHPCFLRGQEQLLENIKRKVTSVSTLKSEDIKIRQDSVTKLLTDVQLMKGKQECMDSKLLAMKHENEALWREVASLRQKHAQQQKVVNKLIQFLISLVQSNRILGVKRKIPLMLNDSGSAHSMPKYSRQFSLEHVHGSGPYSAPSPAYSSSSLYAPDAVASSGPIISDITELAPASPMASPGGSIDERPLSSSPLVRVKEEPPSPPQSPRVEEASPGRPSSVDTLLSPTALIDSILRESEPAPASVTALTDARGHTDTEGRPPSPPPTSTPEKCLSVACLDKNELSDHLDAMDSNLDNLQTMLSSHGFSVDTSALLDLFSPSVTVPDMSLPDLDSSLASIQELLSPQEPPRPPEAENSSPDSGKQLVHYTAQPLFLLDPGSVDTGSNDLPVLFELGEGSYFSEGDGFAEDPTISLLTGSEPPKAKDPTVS", "details": "protein: recombinant; tags: N-terminal GST; chain copies: 3; dsDNA, one strand shown", "in_short": "as §1"}, "SPIC": {"target": "T2, SPIC (Homo sapiens, UniProt Q8N5J4 1-248)", "T2 sequence": "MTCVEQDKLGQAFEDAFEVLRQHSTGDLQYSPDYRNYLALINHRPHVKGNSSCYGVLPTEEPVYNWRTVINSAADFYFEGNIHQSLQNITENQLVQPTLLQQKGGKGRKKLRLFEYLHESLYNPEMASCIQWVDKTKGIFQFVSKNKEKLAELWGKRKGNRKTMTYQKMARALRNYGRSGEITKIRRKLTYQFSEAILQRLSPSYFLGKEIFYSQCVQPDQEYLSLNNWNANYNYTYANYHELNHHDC", "details": "protein: recombinant; tags: N-terminal GST; dsDNA, one strand shown", "in_short": "as §1"}, "ELF4": {"target": "ELF4 (Homo sapiens, UniProt Q99607 1-663)", "sequence (Q99607 whole entry)": "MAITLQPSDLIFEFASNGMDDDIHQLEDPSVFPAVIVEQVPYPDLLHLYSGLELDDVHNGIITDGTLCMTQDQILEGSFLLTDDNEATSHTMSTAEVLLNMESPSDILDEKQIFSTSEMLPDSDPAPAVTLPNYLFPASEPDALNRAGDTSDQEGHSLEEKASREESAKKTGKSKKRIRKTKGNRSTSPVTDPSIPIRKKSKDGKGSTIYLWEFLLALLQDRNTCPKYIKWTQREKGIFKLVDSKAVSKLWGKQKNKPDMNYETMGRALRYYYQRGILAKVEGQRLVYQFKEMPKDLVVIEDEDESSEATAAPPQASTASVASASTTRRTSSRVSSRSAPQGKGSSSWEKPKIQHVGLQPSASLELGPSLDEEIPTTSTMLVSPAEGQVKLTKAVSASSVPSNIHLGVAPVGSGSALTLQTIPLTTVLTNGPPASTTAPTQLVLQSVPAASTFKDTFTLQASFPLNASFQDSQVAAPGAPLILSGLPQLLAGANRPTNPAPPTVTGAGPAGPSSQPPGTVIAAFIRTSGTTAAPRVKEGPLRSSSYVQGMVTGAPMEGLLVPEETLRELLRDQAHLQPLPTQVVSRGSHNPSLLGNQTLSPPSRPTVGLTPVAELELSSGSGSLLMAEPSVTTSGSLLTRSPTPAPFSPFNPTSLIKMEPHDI", "details": "protein: recombinant; tags: N-terminal GST; dsDNA, one strand shown", "in_short": "as §1"}, "ELK4": {"target": "T3, ELK4 (Homo sapiens, UniProt P28324-2 1-405)", "T3 sequence": "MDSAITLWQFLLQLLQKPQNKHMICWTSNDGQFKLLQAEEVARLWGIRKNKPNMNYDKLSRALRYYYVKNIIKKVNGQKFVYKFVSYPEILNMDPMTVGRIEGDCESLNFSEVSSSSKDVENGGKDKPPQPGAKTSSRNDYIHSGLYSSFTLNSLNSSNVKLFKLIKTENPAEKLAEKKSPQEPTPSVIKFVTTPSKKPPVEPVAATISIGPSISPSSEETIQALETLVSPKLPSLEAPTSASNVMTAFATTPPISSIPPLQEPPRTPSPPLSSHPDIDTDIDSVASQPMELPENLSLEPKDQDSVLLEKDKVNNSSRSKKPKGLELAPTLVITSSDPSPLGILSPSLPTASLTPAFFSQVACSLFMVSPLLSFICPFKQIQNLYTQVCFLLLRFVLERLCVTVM", "details": "protein: recombinant; tags: N-terminal GST; dsDNA, one strand shown", "in_short": "as §1"}, "ETV2": {"target": "T4, ETV2 (Homo sapiens, UniProt O00321 1-342)", "T4 sequence": "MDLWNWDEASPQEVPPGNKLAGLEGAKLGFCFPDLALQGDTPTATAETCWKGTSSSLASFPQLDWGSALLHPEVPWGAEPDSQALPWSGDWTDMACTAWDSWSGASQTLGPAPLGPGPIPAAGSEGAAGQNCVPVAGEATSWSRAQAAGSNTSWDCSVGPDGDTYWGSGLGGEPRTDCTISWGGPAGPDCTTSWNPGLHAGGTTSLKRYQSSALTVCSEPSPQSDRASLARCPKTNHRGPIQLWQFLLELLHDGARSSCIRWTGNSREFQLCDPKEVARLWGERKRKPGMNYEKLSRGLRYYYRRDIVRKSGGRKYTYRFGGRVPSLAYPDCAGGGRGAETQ", "details": "protein: recombinant; tags: N-terminal GST; dsDNA, one strand shown", "in_short": "as §1"}, "ELF3": {"target": "T5, ELF3 (Homo sapiens, UniProt P78545 1-371)", "T5 sequence": "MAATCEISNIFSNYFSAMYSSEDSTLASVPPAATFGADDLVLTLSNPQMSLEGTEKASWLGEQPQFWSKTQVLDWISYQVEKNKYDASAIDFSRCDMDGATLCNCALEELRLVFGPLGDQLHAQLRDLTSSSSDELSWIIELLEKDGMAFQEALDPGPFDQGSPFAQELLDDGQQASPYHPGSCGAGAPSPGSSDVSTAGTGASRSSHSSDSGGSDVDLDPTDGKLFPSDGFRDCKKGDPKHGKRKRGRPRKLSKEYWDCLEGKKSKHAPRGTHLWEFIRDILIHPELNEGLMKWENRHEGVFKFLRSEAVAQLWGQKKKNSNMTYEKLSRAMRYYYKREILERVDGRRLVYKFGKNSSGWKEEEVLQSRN", "details": "protein: recombinant; tags: N-terminal GST; dsDNA, one strand shown", "in_short": "as §1"}, "CRX": {"target": "CRX (Homo sapiens, UniProt O43186 1-299)", "sequence (O43186 whole entry)": "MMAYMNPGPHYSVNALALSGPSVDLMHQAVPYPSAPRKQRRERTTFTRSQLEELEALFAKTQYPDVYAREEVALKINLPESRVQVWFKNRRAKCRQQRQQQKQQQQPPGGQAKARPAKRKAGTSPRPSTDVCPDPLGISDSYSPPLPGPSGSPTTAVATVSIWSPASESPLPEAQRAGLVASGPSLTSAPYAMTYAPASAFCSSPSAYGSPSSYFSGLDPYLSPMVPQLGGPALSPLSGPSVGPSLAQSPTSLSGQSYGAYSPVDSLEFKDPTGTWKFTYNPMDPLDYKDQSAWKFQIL", "details": "protein: recombinant; tags: N-terminal GST; dsDNA, one strand shown", "in_short": "as §1"}, "ETV1": {"target": "ETV1 (Homo sapiens, UniProt P50549 1-477)", "sequence (P50549 whole entry)": "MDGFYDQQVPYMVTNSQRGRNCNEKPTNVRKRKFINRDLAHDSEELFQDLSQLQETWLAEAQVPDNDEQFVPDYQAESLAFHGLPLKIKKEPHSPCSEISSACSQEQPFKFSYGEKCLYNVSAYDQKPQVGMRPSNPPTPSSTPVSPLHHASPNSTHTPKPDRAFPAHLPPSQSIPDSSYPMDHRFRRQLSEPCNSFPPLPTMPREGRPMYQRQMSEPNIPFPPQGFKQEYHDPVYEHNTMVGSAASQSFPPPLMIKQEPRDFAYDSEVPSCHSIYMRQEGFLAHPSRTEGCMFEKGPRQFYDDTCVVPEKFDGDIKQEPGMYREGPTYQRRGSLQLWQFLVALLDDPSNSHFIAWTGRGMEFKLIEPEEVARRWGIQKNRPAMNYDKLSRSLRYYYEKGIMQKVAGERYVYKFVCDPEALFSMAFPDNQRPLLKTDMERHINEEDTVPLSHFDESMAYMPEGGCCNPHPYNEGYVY", "details": "protein: recombinant; tags: N-terminal GST; dsDNA, one strand shown", "in_short": "as §1"}},
  "data": [
    {"sequence": "AAGCTG", "values": [
      {"measurement": "binding signal", "setting": "FEV", "result": "1.14 fold enrichment (6-mer frequency, TF over GST control)"},
      {"measurement": "binding signal", "setting": "ETV5", "result": "1.08 fold enrichment (6-mer frequency, TF over GST control)"},
      {"measurement": "binding signal", "setting": "HSF1", "result": "1.25 fold enrichment (6-mer frequency, TF over GST control)"},
      {"measurement": "binding signal", "setting": "SPIC", "result": "1.08 fold enrichment (6-mer frequency, TF over GST control)"},
      {"measurement": "binding signal", "setting": "ELF4", "result": "1.08 fold enrichment (6-mer frequency, TF over GST control)"},
      {"measurement": "binding signal", "setting": "ELK4", "result": "1.19 fold enrichment (6-mer frequency, TF over GST control)"},
      {"measurement": "binding signal", "setting": "ETV2", "result": "1.17 fold enrichment (6-mer frequency, TF over GST control)"},
      {"measurement": "binding signal", "setting": "ELF3", "result": "1.28 fold enrichment (6-mer frequency, TF over GST control)"},
      {"measurement": "binding signal", "setting": "CRX", "result": "1.59 fold enrichment (6-mer frequency, TF over GST control)"},
      {"measurement": "binding signal", "setting": "ETV1", "result": "1.12 fold enrichment (6-mer frequency, TF over GST control)"}
    ]}
  ]
}
